Each sequence was assayed on PPARg:RXRa (NR concentration 180 nM, RXRa partner concentration 90 nM) (assay: PBM binding z-score (relative to random genomic background probes); higher = stronger binding; sequences stand for … in GC…GCGATTGACAGCGTAGAATGAAGG).
How it was run: (§1)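 Custom Agilent 4×180K protein-binding microarrays carried double-stranded probes, each with a 34-nt variable region. These regions held direct-repeat seeds, single-nucleotide variants, half-site ablations and random human genomic background sequences. Ligand-free nuclear receptor dimers were incubated on the arrays for 1 h, antibodies against each partner (one per run) detected binding, and scanned fluorescence was regression-normalized. Binding z-scores take the random background probes as reference.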

Question: ATCGAAAGGTAGACGAGGTGAGTATACACCGTTT was tested. Which PBM binding z-score did it give?
Answer: 0.859

Question: Which PBM binding z-score does the source give for CAGCCTAGGTCAGGGCCGGTATAGGAGGAACGTT here?
Answer: 0.482

Question: With CAAACTAGGTCAAGAGGTCGAAGTCCGCTTCCCG as the sequence, how does the PBM binding z-score read?
Answer: 8.83

Question: Which PBM binding z-score does the source give for TAGCCTAGGTCATTGGGGCAGTATAGTACGCATC here?
Answer: 4.24

Question: CGAACTAGGTCATTGACAGGACAGTGAATAGTAA was tested. Which PBM binding z-score did it give?
Answer: 7.66

Question: With AGATGTAGGTTACATCCGGGTCATTCAGGCTATG as the sequence, how does the PBM binding z-score read?
Answer: 5.05

Question: Which PBM binding z-score does the source give for CAAACTAGGTCAAAGAGGTCAAAGTCCGTGCGTA here?
Answer: 8.55

Question: Which PBM binding z-score does the source give for CATACAGGGTCAGCTAGGCCAGGGTAGGGACGGC here?
Answer: 3.01

Question: Which PBM binding z-score does the source give for GCTTACGGGTCGAAGGTTATAGCATGAATAGAAT here?
Answer: 6.66

Question: Which PBM binding z-score does the source give for CCTATTGGGCCACGAAAGGTCATTGATTCAGTGA here?
Answer: 2.92

Question: With CCCACTGGGCCAAAGGTCATTGATTCCAATGCTC as the sequence, how does the PBM binding z-score read?
Answer: 11.7

Question: With CCGACTGGGGCAAAAGTTACCATACTCAGTACGA as the sequence, how does the PBM binding z-score read?
Answer: 5.28

Question: Which PBM binding z-score does the source give for ACTAGCAGGCCAAGTTTGGGTCACTCTAACAAAG here?
Answer: -0.172

Question: With CGAACTAAGTCAGAACAGGACAGTGAAGGATGAT as the sequence, how does the PBM binding z-score read?
Answer: 0.514

Question: ACAGACAGTTGATGAAGGTAACTCAGGCTATCAT was tested. Which PBM binding z-score did it give?
Answer: 0.507

Question: How did the PBM binding z-score turn out when ATCTCTAGGTAACCAAGTTCAGTGGATGCCGAAC was run?
Answer: 0.437

Question: CAAACTAGGTCACCGGAAGGTCAAGGTCCGCATG was tested. Which PBM binding z-score did it give?
Answer: 9.82

Question: How did the PBM binding z-score turn out when CCTTACGGGTCACTGACAGTTTATAGCATTTGGA was run?
Answer: 4.21

Question: How did the PBM binding z-score turn out when AGGCAAAGTTCAGGACGAGGTAACGTAAAGCACG was run?
Answer: 3.33

Question: Which PBM binding z-score does the source give for CGTCCAAGGCCAGCAGGTCAGTGAAAGCGACGTG here?
Answer: -0.215

Question: How did the PBM binding z-score turn out when ATCTCTAGGTAAGACTCAGTGCAGTGAAGAACGC was run?
Answer: -0.0807

Question: How did the PBM binding z-score turn out when CCGACTGGGGCATAAGGTTAACATAAGCCAGCCC was run?
Answer: 2.6

Question: CCTAGCAGGCCAGGGTCACTCATGCATTTCGCTT was tested. Which PBM binding z-score did it give?
Answer: 0.947

Question: For CAAACTAGGTCAAGAGGTCATAGTCCGCTTCCCG, which PBM binding z-score is on record?
Answer: 9.82

Question: With ATCTCTAGGTAAGAGTCAGTTCAGTGAAGAACGC as the sequence, how does the PBM binding z-score read?
Answer: 0.239

Question: How did the PBM binding z-score turn out when GGAACGAGGGCGAGTTGATAGCAGAGTTTGATGG was run?
Answer: 0.373

Question: CGTCAATGTTCAAGGTAACGTAACAGAAAGCAGC was tested. Which PBM binding z-score did it give?
Answer: 0.532

Question: Which PBM binding z-score does the source give for CCTACTGGGCCAAGGGCATTGATCAGTCAAAGCA here?
Answer: 2.48

Question: With ATATGTCGGTTATCGGGTCATTCAGTTTGCGCAT as the sequence, how does the PBM binding z-score read?
Answer: 2.53

Question: Which PBM binding z-score does the source give for GCTAGCAGGCCATTTGGGTCACTCAGTGACGGGC here?
Answer: 0.272

Question: For CATTACGGGTCAAGGTTATAGCACGGGTGGTACG, which PBM binding z-score is on record?
Answer: 5.67

Question: With TCTCGGAGGACACGAAAGGTCATAGCTCGACATC as the sequence, how does the PBM binding z-score read?
Answer: 2.19

Question: How did the PBM binding z-score turn out when CCGGACAGGTGAAAGGTAACTCAGTCTGGTACGC was run?
Answer: 4.79

Question: Which PBM binding z-score does the source give for CCAGACAGGTGAGAAGGTAACTTAGCCTCGATTA here?
Answer: 0.351

Question: With TCGAGTAGGTTAGTCGGGGCATTCAACCAACATA as the sequence, how does the PBM binding z-score read?
Answer: 0.00295

Question: With CCTTGCAGGCCAATCTGGGTCACTCAAGGCTTGA as the sequence, how does the PBM binding z-score read?
Answer: 2.29

Question: CTCGAAAGGTCGGTTGAGGTGAGTACACGGATAA was tested. Which PBM binding z-score did it give?
Answer: 0.546

Question: How did the PBM binding z-score turn out when CCTGCTAGGTCGATGGTCAGCTAAAGCAGCTCGC was run?
Answer: 0.232

Question: For CCTCGGAGGACAGAAGGTCAGGGCTGTCCGCTTT, which PBM binding z-score is on record?
Answer: -0.206

Question: For CCTACTGGGCCAAGGTCAATGATCAGTCAAAGCA, which PBM binding z-score is on record?
Answer: 4.03

These sequences were tested on PPARg:RXRa 270nM:90nM, anti-RXR (NR concentration 270 nM, RXRa partner concentration 90 nM) in the same assay as above.
How it was run: as §1

Question: With ATCGAAAGGTAGACGAGGTGAGTATACACCGTTT as the sequence, how does the PBM binding z-score read?
Answer: 0.249

Question: How did the PBM binding z-score turn out when CAGCCTAGGTCAGGGCCGGTATAGGAGGAACGTT was run?
Answer: 0.692

Question: Which PBM binding z-score does the source give for CAAACTAGGTCAAGAGGTCGAAGTCCGCTTCCCG here?
Answer: 7.41

Question: How did the PBM binding z-score turn out when TAGCCTAGGTCATTGGGGCAGTATAGTACGCATC was run?
Answer: 4.06

Question: How did the PBM binding z-score turn out when CGAACTAGGTCATTGACAGGACAGTGAATAGTAA was run?
Answer: 6.13

Question: AGATGTAGGTTACATCCGGGTCATTCAGGCTATG was tested. Which PBM binding z-score did it give?
Answer: 4.32

Question: For CAAACTAGGTCAAAGAGGTCAAAGTCCGTGCGTA, which PBM binding z-score is on record?
Answer: 7.69

Question: Which PBM binding z-score does the source give for CATACAGGGTCAGCTAGGCCAGGGTAGGGACGGC here?
Answer: 2.84

Question: For GCTTACGGGTCGAAGGTTATAGCATGAATAGAAT, which PBM binding z-score is on record?
Answer: 6.7

Question: With CCTATTGGGCCACGAAAGGTCATTGATTCAGTGA as the sequence, how does the PBM binding z-score read?
Answer: 4.31

Question: How did the PBM binding z-score turn out when CCCACTGGGCCAAAGGTCATTGATTCCAATGCTC was run?
Answer: 10.5

Question: CCGACTGGGGCAAAAGTTACCATACTCAGTACGA was tested. Which PBM binding z-score did it give?
Answer: 6.09

Question: Which PBM binding z-score does the source give for ACTAGCAGGCCAAGTTTGGGTCACTCTAACAAAG here?
Answer: 0.0985

Question: With CGAACTAAGTCAGAACAGGACAGTGAAGGATGAT as the sequence, how does the PBM binding z-score read?
Answer: -0.265

Question: ACAGACAGTTGATGAAGGTAACTCAGGCTATCAT was tested. Which PBM binding z-score did it give?
Answer: -0.149

Question: ATCTCTAGGTAACCAAGTTCAGTGGATGCCGAAC was tested. Which PBM binding z-score did it give?
Answer: 0.741

Question: With CAAACTAGGTCACCGGAAGGTCAAGGTCCGCATG as the sequence, how does the PBM binding z-score read?
Answer: 7.78

Question: How did the PBM binding z-score turn out when CCTTACGGGTCACTGACAGTTTATAGCATTTGGA was run?
Answer: 4.37

Question: How did the PBM binding z-score turn out when AGGCAAAGTTCAGGACGAGGTAACGTAAAGCACG was run?
Answer: 4.04

Question: CGTCCAAGGCCAGCAGGTCAGTGAAAGCGACGTG was tested. Which PBM binding z-score did it give?
Answer: -0.182

Question: With ATCTCTAGGTAAGACTCAGTGCAGTGAAGAACGC as the sequence, how does the PBM binding z-score read?
Answer: 0.0157

Question: CCGACTGGGGCATAAGGTTAACATAAGCCAGCCC was tested. Which PBM binding z-score did it give?
Answer: 3.42

Question: CCTAGCAGGCCAGGGTCACTCATGCATTTCGCTT was tested. Which PBM binding z-score did it give?
Answer: 1.24

Question: For CAAACTAGGTCAAGAGGTCATAGTCCGCTTCCCG, which PBM binding z-score is on record?
Answer: 8

Question: Which PBM binding z-score does the source give for ATCTCTAGGTAAGAGTCAGTTCAGTGAAGAACGC here?
Answer: 1.03

Question: With GGAACGAGGGCGAGTTGATAGCAGAGTTTGATGG as the sequence, how does the PBM binding z-score read?
Answer: -0.24

Question: How did the PBM binding z-score turn out when CGTCAATGTTCAAGGTAACGTAACAGAAAGCAGC was run?
Answer: 0.03

Question: With CCTACTGGGCCAAGGGCATTGATCAGTCAAAGCA as the sequence, how does the PBM binding z-score read?
Answer: 3.44

Question: With ATATGTCGGTTATCGGGTCATTCAGTTTGCGCAT as the sequence, how does the PBM binding z-score read?
Answer: 2.94

Question: Which PBM binding z-score does the source give for GCTAGCAGGCCATTTGGGTCACTCAGTGACGGGC here?
Answer: 0.402

Question: Which PBM binding z-score does the source give for CATTACGGGTCAAGGTTATAGCACGGGTGGTACG here?
Answer: 5.45

Question: TCTCGGAGGACACGAAAGGTCATAGCTCGACATC was tested. Which PBM binding z-score did it give?
Answer: 3.86

Question: With CCGGACAGGTGAAAGGTAACTCAGTCTGGTACGC as the sequence, how does the PBM binding z-score read?
Answer: 5.2

Question: Which PBM binding z-score does the source give for CCAGACAGGTGAGAAGGTAACTTAGCCTCGATTA here?
Answer: 0.351

Question: Which PBM binding z-score does the source give for TCGAGTAGGTTAGTCGGGGCATTCAACCAACATA here?
Answer: 1.16

Question: For CCTTGCAGGCCAATCTGGGTCACTCAAGGCTTGA, which PBM binding z-score is on record?
Answer: 2.35

Question: How did the PBM binding z-score turn out when CTCGAAAGGTCGGTTGAGGTGAGTACACGGATAA was run?
Answer: 1.4

Question: For CCTGCTAGGTCGATGGTCAGCTAAAGCAGCTCGC, which PBM binding z-score is on record?
Answer: 1.43

Question: With CCTCGGAGGACAGAAGGTCAGGGCTGTCCGCTTT as the sequence, how does the PBM binding z-score read?
Answer: 1.07

Question: How did the PBM binding z-score turn out when CCTACTGGGCCAAGGTCAATGATCAGTCAAAGCA was run?
Answer: 4.33

Source: the supplement of paper PMC6555819
